Sampled rows, rich in hits. Any-hit rate of the full collection: about 6%.
D1 antag = antagonists of human D1 dopamine receptor | P21728 | activity change, negative = inhibition, % at 10 µM | HEK293 TREx D1 cells, calcium flux, dopamine EC80; active compounds read low | 360,000 compounds, 3.2% hits; in the data active = activity change below about -30%; note: % is set by controls: 0 for no effect and ±100 for the full control effect
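Antagonism measured as reduced calcium response to an EC80 dopamine addition following 180 s compound pre-read; cells were inducible HEK293 Trex D1 plated overnight at 30 C, read kinetically at 1 cycle/sec.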
D3 ag = agonists of human D3 dopamine receptor; D3R DiscoveRx beta-arrestin cells, luminescence, 90 min; max activation, %; AID 652048; 410,000 compounds, 0.58% hits; P35462; in the data active = max activation above about 30%; note: 0% is about no effect
Target sequence (P35462 whole entry, looked up): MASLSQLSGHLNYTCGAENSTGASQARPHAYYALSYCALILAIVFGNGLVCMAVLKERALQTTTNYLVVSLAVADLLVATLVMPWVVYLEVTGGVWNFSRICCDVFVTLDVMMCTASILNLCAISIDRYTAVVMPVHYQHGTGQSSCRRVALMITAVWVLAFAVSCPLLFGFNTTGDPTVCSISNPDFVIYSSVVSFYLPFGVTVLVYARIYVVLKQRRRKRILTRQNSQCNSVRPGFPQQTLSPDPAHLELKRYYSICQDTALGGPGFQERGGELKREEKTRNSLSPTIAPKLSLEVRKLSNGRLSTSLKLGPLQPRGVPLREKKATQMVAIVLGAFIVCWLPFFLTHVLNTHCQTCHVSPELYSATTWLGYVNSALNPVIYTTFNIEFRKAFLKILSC
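Cells at 1500/well, incubated overnight, then treated with pinned compounds (dopamine as control) for 90 min at 37 degrees C. DiscoveRx reagent added for 30 - 60 minutes at room temperature; luminescence read.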
D1 agonist = activates the human D1 dopamine receptor; activation, % at 2 µM; HEK293 T-REx D1 cells, calcium flux, agonist mode; 360,000 compounds, 1% hits; P21728; in the data active = activation above about 30%; note: 0% is about no effect
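Tetracycline-induced HEK293 TREx D1 cells, force-coupled to calcium signalling, were dye-loaded with a no-wash calcium kit. Compound was pin-added after a 10 s baseline. Fluorescence was read kinetically at 1 cycle/s for 180 s, with calcium rises flagged as agonism.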
D1 potentiator = potentiators of human D1 dopamine receptor. potentiation, % at 10 µM. HEK293 TREx D1 cells, calcium flux, dopamine EC20 potentiation. AID 504651. P21728. 360,000 compounds, 0.036% hits; in the data active = potentiation above about 30%; note: 0% is about no effect
D3 antag = antagonists of human D3 dopamine receptor | P35462 | D3R cells, DiscoveRx beta-arrestin luminescence, antagonist mode; active compounds read low | max response, negative = inhibition, % | 360,000 compounds, 2.5% hits | AID 652054; in the data active = max response below about -50%; inconclusive = no clear call, values can overlap the other calls; note: % is set by controls: 0 for no effect and ±100 for the full control effect
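Cells plated overnight at 1500 cells/well, then exposed to library compounds with dopamine controls for 90 minutes at 37 degrees C. DiscoveRx reagent added for 30–60 minutes at room temperature; luminescence read, quantitative HTS format.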
* = called active by the depositor; ? = inconclusive; / = not tested or not shown; ! = not confirmed by another sample.

SMILES | D1 antag | D3 ag | D1 agonist | D1 potentiator | D3 antag
O=C(Cn1nc(CNc2ccc(Cl)cc2)[n+]2c1CCCCC2)c1ccccc1 | 18.0 | -14.8 | 2.9 | 1.1 | 12.5
CCOC(=O)c1ccc(NC(=O)COc2ccc(S(=O)(=O)NC(C)CC)cc2)cc1 (stereo not drawn) | -37.8* | -4.4 | 17.4 | -2.3 | 20.6
CC(CC(=O)Nc1ccc2c(c1)c(=O)n(C)n2-c1cccs1)c1ccccc1 (stereo not drawn) | / | -16.5 | / | / | -52.7*
C(=C\c1ccccc1)/CN1CCN(C(c2cccs2)c2nnnn2-c2ccc3c(c2)OCCO3)CC1 (stereo not drawn) | / | -18.8 | / | / | -79.4*
NS(=O)(=O)c1ccc(CCNC(=O)Cn2c(-c3cccs3)cc3ccccc32)cc1 | 9.7 | -20.0 | 4.8 | -2.5 | /
CCCCN(C)CC(O)Cn1cc(/C=C/C(=O)c2cccs2)c2ccccc21 (stereo not drawn) | -19.6 | -12.5 | 67.2* | -7.6 | -24.2
CCC(=O)N1CCN(c2ccc(NC(=O)COc3ccccc3Cl)cc2)CC1 | -4.3 | 23.5 | 9.0 | -2.6 | 7.5
CC(=O)Nc1cccc(OCC(O)Cn2cnc3ccccc32)c1 (stereo not drawn) | -0.3 | 0.3 | 1.4 | -1.4 | -4.0
Cc1nn(CCCC(=O)NCCc2ccccc2)c(=O)c2nn(-c3ccccc3)c(C)c12 | -36.1* | -3.7 | -0.4 | 0.1 | -17.2
Cc1ccc(-n2c(SCC(=O)N3CCCc4ccccc43)nc3c([nH]c4ccccc43)c2=O)cc1 | -1.5 | -21.3 | 1.3 | -4.0 | /
c1coc(CNc2nc(N3CCCCC3)nc3ccccc23)c1 | -31.7* | -19.6 | 19.1 | -19.6 | ?
CN1CCN(CC(=O)Nc2nc3c(s2)CCCC3)CC1 | -24.5 | -4.5 | 0.9 | -1.4 | 0.3
CS(=O)(=O)Oc1ccc2c(c1)O/C(=C\c1cccnc1)C2=O | 0.6 | 19.3 | 1.6 | 1.1 | 4.0
COc1ccc(-c2ccc(=O)n(CC(=O)NCCc3ccccc3)n2)cc1 | 3.3 | 6.4 | -0.5 | -1.9 | /
Cc1cc(Br)ccc1NC(=O)COc1cc(=O)n(C)c2ccccc12 | -4.2 | -11.0 | -0.8 | -1.1 | /
Cc1ccccc1Nc1nnc(-c2ccc(C)c(S(=O)(=O)NCC3CCCO3)c2)c2ccccc12 (stereo not drawn) | -26.4 | 6.4 | 1.6 | 2.9 | /
COC(=O)c1ccc(N2CCN(S(=O)(=O)c3ccc(C)cc3)CC2)c([N+](=O)[O-])c1 | -16.3 | 2.4 | 7.1 | -4.7 | 12.4
COc1ccccc1NCCC(=O)O | -4.4 | 3.4 | 2.4 | -2.5 | 1.6
CCN(CC)S(=O)(=O)c1cc([N+](=O)[O-])ccc1NNC(=O)Nc1ccc(F)cc1 | -15.7 | -0.5 | 14.8 | -5.7 | -72.4*
O=C(CCCN1C(=O)S/C(=C\C=C\c2ccccc2)C1=O)Nc1ccc(O)cc1 | -31.0* | 11.2 | 13.7 | -0.5 | 5.7
CCC(Cn1nnc2ccccc2c1=O)NC(=O)Nc1ccc(C)c(C)c1 (stereo not drawn) | -11.0 | -19.9 | 1.0 | -0.2 | /
Cc1cc(-c2cccs2)c2c(N)c(C(=O)c3ccc4c(c3)OCO4)sc2n1 | 13.6 | 4.0 | 60.7* | 6.8 | -16.6
COc1cccc(C(=O)Nc2nnc(S(=O)(=O)N3CCCc4ccccc43)s2)c1 | 0.9 | -16.2 | -0.2 | -0.3 | /
OCC1(Cc2ccccc2Cl)CCN(C/C=C/c2ccccc2)CC1 | -3.9 | -19.6 | 22.8 | -4.9 | -77.7*
Cc1ccc(Cl)cc1N1CCN(C(=O)c2ccc3c(c2)N(Cc2ccccc2F)C(=O)c2ccccc2S3(=O)=O)CC1 | 9.0 | -14.3 | 5.8 | -4.3 | /
SMILES | D1 antag | D3 ag | D1 agonist | D1 potentiator | D3 antag
CCOc1ccc(CN2CCN(c3ncnc4sc5c(c34)CC(C)CC5)CC2)cc1 (stereo not drawn) | -33.3* | -29.3 | -1.8 | -1.1 | /
COC(=O)c1nc(NC2=NCCCCC2)n[nH]1 | -36.4* | 1.1 | 0.7 | -2.5 | -1.7
CCN(c1cc(C)cc(C)c1)S(=O)(=O)c1nnc(NC(=O)c2ccccc2C)s1 | 2.0 | -7.7 | 4.8 | 7.1 | /
Cc1ccc(C(=O)NCCN2CCOCC2)cc1 | 12.8 | -31.5 | -1.4 | -3.0 | ?
CCOC(=O)c1ccc(-n2c(=S)sc3c(=O)[nH]c(C)nc32)cc1 | -7.9 | 51.0* | 0.8 | -3.4 | 42.2
Cc1sc2nc(C)n(/N=C/c3ccccc3O)c(=O)c2c1C | 16.7 | 35.0* | 0.8 | -0.3 | 41.0
O=C(c1ccc(S(=O)(=O)N2CCCC2)cc1)N1CCN(Cc2ccc3c(c2)OCO3)CC1 | -10.4 | -12.7 | 2.5 | 0.1 | -51.5*
Cc1ccc(S(=O)(=O)Nc2ccc3c(c2)nc(CCN2CCN(c4ccccn4)CC2)n3C)cc1 | -8.2 | -0.1 | 0.4 | -6.2 | -61.2*
Cc1ccccc1NC(=O)c1ccccc1NC(=O)c1cccs1 | 14.4 | -5.7 | -1.6 | -4.8 | -8.2
CCN(CC)CCn1c(NCc2ccc3c(c2)OCO3)nc2ccccc21 | -17.3 | -13.5 | 0.2 | -1.1 | -11.8
O=S(=O)(c1ccc2[nH]c3c(c2c1)CCCC3)N1CCN(c2cccc(C(F)(F)F)c2)CC1 | -3.9 | 3.4 | -1.5 | -0.6 | /
Cc1cc(NC(=O)CCN2CCN(C/C=C/c3ccccc3)CC2)ccc1Br | -18.0 | -5.2 | 18.1 | -18.4 | -16.8
COC(=O)CSc1nc2c(cnn2-c2ccc(F)cc2)c(=O)[nH]1 | -32.6*! | 3.1 | 0.9 | -4.7 | 1.1
CC(=O)Nc1ccc(S(=O)(=O)Oc2ccc(C(=S)N3CCC(O)CC3)cc2)cc1 | -8.9 | -11.3 | 6.2 | -5.0 | -10.7
c1ccc(-c2ccc(-c3nc(-c4ccncc4)no3)cc2)cc1 | -2.0 | 45.1* | 1.2 | -5.5 | 37.6
O=C(NCCn1ccc2ccccc21)c1ccc(Cl)cc1 | -34.1* | -13.4 | -0.3 | -4.0 | /
CN(c1ccc(C(=O)Nc2ccc(CC#N)cc2)cc1)S(C)(=O)=O | -34.3* | 0.6 | 3.2 | -3.2 | 10.8
CCCn1c2ccccc2c2cnn(CC(=O)NCCCN(Cc3ccccc3)C(C)C)c(=O)c21 | 5.7 | -4.1 | -0.8 | -0.3 | /
Cc1ccc(C(=O)NNC2=Nc3cccc4cccc2c34)cc1 | 1.5 | -24.5 | 6.8 | -3.8 | -73.6*
Cc1cccc(NC(=O)Cn2c(=O)n(CCCS(=O)(=O)C3CCCCC3)c(=O)c3ccccc32)c1 | 15.0 | 6.4 | 1.8 | 0.7 | /
Cc1ccc(SCc2nc(-c3ccc(C(=O)Nc4cc(C)ccc4C)cc3)oc2C)cc1 | 1.3 | -13.7 | 5.0 | -2.0 | /
Cc1ccccc1C(=O)Nc1sc(C)c(C)c1C(=O)c1ccccc1 | 23.9 | -1.0 | 3.1 | 3.5 | -25.3
COc1ccc(-c2noc(CN(C(=O)c3ccc4c(c3)OCO4)C(C)C)n2)cc1 | -11.0 | 90.9* | 12.4 | -7.0 | 9.1
O=C(NCCN1CCCCC1)Nc1ccc(Br)cc1 | -59.9* | -12.6 | 7.3 | -1.1 | -54.4*
COc1ccc(C(=O)NCCCn2ccnc2)cc1 | 2.8 | 1.1 | 2.2 | 4.0 | 99.6
CCc1ccc(NC(=S)NC2CC3CCCC(C2)N3Cc2ccccc2)cc1 (stereo not drawn) | -29.0 | -10.9 | 20.3 | 0.6 | -108.6*
